LANA-H2A inh = blocks KSHV LANA binding to histone H2A/H2B | Q9QR71 | cell-free LANA-H2A/H2B peptide, fluorescence polarization | inhibition, % (concentration not given with the values) | 0.6% of 320,000 active | AID 2629; in the data active means inhibition mostly above about 10%, no sharp cut-off; inactive means mostly below about 6.7%
HDAC3 inhib = inhibitors of human histone deacetylase 3; O15379; recombinant HDAC3, fluorogenic peptide/trypsin coupled, fluorescence; inhibition, % at 8.3 µM; 0.15% of 320,000 active; in the data active means inhibition above about 26%, passing the limit was not always enough; inconclusive means no clear call, values can overlap the other calls
CTSL1 counter = blocks F. hepatica cathepsin L1 in PFM18AAP counter-screen; recombinant F. hepatica cathepsin L1, Z-Leu-Arg-MCA fluorescence; inhibition, % at 5.96 µM; 0.49% of 300,000 active;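 active means inhibition above the mean of all tested compounds plus 3 SD, set per screening campaign, cut at about 17% in these data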
m5-HT2A agonist = mouse HTR2A agonism via beta-arrestin recruitment; AID 624169; activation, % at 7.6 µM; CHO-K1 mHTR2A beta-arrestin complementation, luminescence; percent of 30 µM serotonin response; 0.66% of 360,000 active;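 active means activation above a run cutoff, the mean activation of all tested compounds plus 3 SD, cut at about 14% in these data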
MOR ag counter = activates human mu opioid receptor in HTR2A counterscreen. shares compounds with m5-HT2A agonist. U2OS OPRM1 beta-arrestin PathHunter, luminescence; DMSO 0%, DAMGO 9.3 µM 100%. activation, % at 9.3 µM. 5.3% of 2,300 active. AID 624380;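 active means mean activation above the mean of DMSO-only wells plus 3 SD, cut at about 0.5% in these data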
Target sequence (P35372 whole entry, looked up): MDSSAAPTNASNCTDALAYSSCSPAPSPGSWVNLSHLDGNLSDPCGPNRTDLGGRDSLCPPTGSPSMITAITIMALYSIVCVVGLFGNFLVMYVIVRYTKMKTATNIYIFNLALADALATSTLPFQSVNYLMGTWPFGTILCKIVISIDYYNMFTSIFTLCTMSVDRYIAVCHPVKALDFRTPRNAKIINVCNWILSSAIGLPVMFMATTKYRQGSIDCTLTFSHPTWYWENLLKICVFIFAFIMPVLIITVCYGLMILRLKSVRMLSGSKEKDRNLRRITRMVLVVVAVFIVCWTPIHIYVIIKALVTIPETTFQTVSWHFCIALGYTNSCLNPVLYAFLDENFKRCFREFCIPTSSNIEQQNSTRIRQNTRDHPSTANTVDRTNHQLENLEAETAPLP
m5-HT2A ag conf = mouse HTR2A agonism confirmed; 19% of 2,300 active; CHO-K1 PathHunter beta-arrestin recruitment, luminescence; DMSO 0%, 30 µM serotonin 100%; activation, % at 7.6 µM; shares compounds with m5-HT2A agonist;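 active means mean activation across triplicates above the hit threshold derived in the original primary screen, cut at about 15% in these data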
Numbers stand for hits; n = inactive; u = inconclusive; x = no result given; ! = not confirmed by another sample. Rows were chosen to be rich in hits. Some 1.7% of all compounds tested hit in one or more screens of this group.

SMILES	LANA-H2A inh	HDAC3 inhib	CTSL1 counter	m5-HT2A agonist	others
O=C(NC(=O)N1CCN(c2cccc(Cl)c2)CC1)c1ccc(Cl)cc1	n	n	n	n
CCn1c(CNC(=O)c2ccco2)nnc1SCC(=O)Nc1cc(C)c(C)cc1Br	n	n	n	15.0	MOR ag counter=1.0;m5-HT2A ag conf=n
COc1ccc(/C=N/NC(=O)c2cccc([N+](=O)[O-])c2)cc1OC(=O)c1ccccc1	n	n	n	n
CCN(CC)C(=O)C1CCN(S(=O)(=O)c2cccc3nonc23)CC1	n	n	n	n
CC1Cc2ccccc2N1C(=O)CSc1ccccn1 (configuration not stated)	x	x	x	n
COCCn1c(SCC(=O)N2CCCc3ccccc32)nc2c(c1=O)SC(C)C2 (configuration not stated)	n	n	n	n
CCc1nn(CC(=O)NCCc2ccc(S(N)(=O)=O)cc2)c(=O)c2cc3sccc3n12	n	n	n	26.5	MOR ag counter=n;m5-HT2A ag conf=n
Nc1ccn([C@@H]2O[C@H](CNCc3ccc(OCC(=O)Nc4nccs4)cc3)[C@@H](O)[C@H]2O)c(=O)n1	x	x	x	n
Cc1cc(C)n(-c2nnc(C)n2N)n1	n	n	n	18.0	MOR ag counter=n;m5-HT2A ag conf=n
Nc1ccc2c(c1)C(=O)c1ccccc1-2	n	n	n	n
Cc1ccc(F)cc1-c1nc(NCC2CC2)nc2ccsc12	x	x	x	16	MOR ag counter=n;m5-HT2A ag conf=n
CN(CCOc1ccccc1)Cc1ccccc1	x	x	x	20	MOR ag counter=n;m5-HT2A ag conf=37
CC(C)NC(=O)C1(C)CN(S(C)(=O)=O)CC(=O)N1CCCn1ccnc1 (configuration not stated)	x	x	x	n
Cc1ccc(S(=O)(=O)N2CCC(C(=O)N3CCC3)CC2)cc1	n	n	n	16.6	MOR ag counter=n;m5-HT2A ag conf=n
O=C(O)c1ccc(S(=O)(=O)N(Cc2ccccc2)C2CCCCC2)cc1	n	n	n	n
CCCCNc1c(-c2ccc(OC)c(Sc3ccc(OC)cc3)c2)nc2cnccn12	n	n	x	n
O=C1c2ccccc2-c2onc3ccc(N4CCCC4)c1c23	x	x	x	n
CCCCSc1nc(N)nc2c1ncn2C1OC(CO)C(O)C1O (configuration not stated)	x	x	x	n
CCc1ccc(CN(C)CC(O)COc2cccc3ccccc23)cc1 (configuration not stated)	n	n	n	n
CC(C)c1ccc(NC(=O)C(c2ccccc2)N2CCN(C(=O)c3ccco3)CC2)cc1 (configuration not stated)	n	n	n	n
O=C(CCn1cccn1)N1CCCC(Nc2ccc(F)c(F)c2)C1 (configuration not stated)	x	x	x	n
Cc1cccc(NC(=O)c2nc[nH]c2C(=O)N2CCC(C)CC2)c1	n	n	x	n
O=C(CSc1cccc[n+]1[O-])C12CC3CC(CC(C3)C1)C2	n	n	n	n
CCC1(c2ccccc2)NC(=O)N(CC(=O)N(C)CC(=O)Nc2cccc(OC)c2)C1=O (configuration not stated)	n	n	n	14.8	MOR ag counter=n;m5-HT2A ag conf=n
O=C(Nc1ccc(F)cc1F)Nc1ccccc1C(=O)NCCN1CCNC1=O	n	n	n	39.9	MOR ag counter=n;m5-HT2A ag conf=n
SMILES	LANA-H2A inh	HDAC3 inhib	CTSL1 counter	m5-HT2A agonist	others
CC(C)C(=O)Nc1c2c(nn1-c1ccc(F)cc1)CSC2	n	n	n	15.8	MOR ag counter=n;m5-HT2A ag conf=n
O=C(CN1C(=O)/C(=C/c2ccco2)SC1=S)NC1CCS(=O)(=O)C1 (configuration not stated)	n	n	n	n
COc1ccc(S(=O)(=O)NCC(c2ccc3c(c2)OCO3)N2CCN(c3ccccc3)CC2)cc1 (configuration not stated)	n	n	n	18.4	MOR ag counter=n;m5-HT2A ag conf=65.9
Cn1c(N)c(C(=O)/C=C/c2ccccc2)c(=O)[nH]c1=O	n	x	n	26	MOR ag counter=n;m5-HT2A ag conf=n
COc1ccc(C2N3CC4(C)CN2CC(C)(C3)C4)cc1OC (configuration not stated)	6.4	n	n	n
CC(C)C[C@H]1CN(CCCC[C@@H]2CNC(=O)C(=O)N2CC2CCCCC2)C(=O)C(=O)N1CCC1CCCCC1	x	x	x	n
CCCCc1c(-c2ccc(OC)cc2)ncn1CCc1ccccc1OC	x	x	x	n
O=C(/C=C/[C@H]1O[C@@H](n2ccc(=O)[nH]c2=O)[C@H](O)[C@@H]1O)NCCN1CCCCC1	x	x	x	16.0	MOR ag counter=n;m5-HT2A ag conf=n
Cc1ccc(NC(=O)Nn2cnnc2)cc1	n	n	x	16	MOR ag counter=n;m5-HT2A ag conf=n
O=C(OCC(=O)N1CCOCC1)c1cccc(S(=O)(=O)Nc2ccc(F)cc2)c1	n	n	x	n
Cc1nc(Cl)sc1C(=O)Nc1cccc(Cl)c1	n	n	n	n
COc1ccc(-c2cc(C)no2)cc1S(=O)(=O)NCCCN1CCN(c2ccccc2)CC1	n	n	n	17	MOR ag counter=n;m5-HT2A ag conf=26
Cc1cccc(NC(=O)CSc2nnc(-c3ccco3)n2CC2CCCO2)n1 (configuration not stated)	n	n	n	14.8	MOR ag counter=n;m5-HT2A ag conf=n
COC(=O)c1cc(S(=O)(=O)N2CCN(Cc3ccccc3)CC2)c[nH]1	n	n	n	n
O=C(CCCOc1ccc(Cl)cc1)NC1CCCCC1	n	n	n	n
Cc1ccc2[nH]c(-c3ccccc3)c(CN3CCCC3)c(=O)c2c1	n	n	n	20.4	MOR ag counter=n;m5-HT2A ag conf=n
CNC(=O)Oc1ccc2c(c1)[C@]1(C)CCN(C)[C@@H]1N2C	n	n	n	20.0!	MOR ag counter=n;m5-HT2A ag conf=n
Cc1cccc(C(=O)OCC(=O)N2CCCC2=O)c1O	n	n	x	n
CC[C@]12c3[nH]c4ccccc4c3CCN1C(=O)C(CC(=O)NCc1cccc(C(F)(F)F)c1)C[C@@H]2C(=O)N1CCN(C(=O)c2ccco2)CC1 (some centres not stated)	n	n	x	21.6	MOR ag counter=n;m5-HT2A ag conf=n
Cc1cc(-c2ccccc2)c2c(n1)sc1c(O)cc(=O)[nH]c12	n	n	n	x
Cc1c(CC(=O)O)c(=O)oc2cc(OCc3nn[nH]n3)ccc12	n	n	n	n
CCOC(OCC)c1cn(Cc2ccc(C(=O)c3ccccc3)cc2)nn1	n	n	n	n
CCOC(=O)c1ccc(N=Cc2nc3ccccc3n2C)cc1	n	n	n	n
CCOc1ccc(NC(=O)C2CCCN2S(=O)(=O)c2ccc3c(c2)C(C)(C)C(=O)N3C)cc1 (configuration not stated)	n	n	n	n
CC(C)=C1CCC(C)CC1=NNC(N)=S (configuration not stated)	x	x	x	n
SMILES	LANA-H2A inh	HDAC3 inhib	CTSL1 counter	m5-HT2A agonist	others
O=S(=O)(Nc1cccc(-n2cnnn2)c1)c1ccccc1	n	n	n	15	MOR ag counter=n;m5-HT2A ag conf=n
C[C@H]1CN([C@@H](C)CO)C(=O)c2cccc(NS(=O)(=O)c3ccc(F)cc3)c2O[C@H]1CN(C)S(=O)(=O)c1cn(C)cn1	n	n	x	n
CCOC(=O)Cn1c(=O)n(Cc2ccc(C)cc2)c(=O)c2cccnc21	n	n	n	50	MOR ag counter=n;m5-HT2A ag conf=n
CC(C)N=c1c([N+](=O)[O-])nn(C)n1O	n	n	n	15.3	MOR ag counter=n;m5-HT2A ag conf=n
O=S(=O)(c1cccc2cccnc12)N1CCOCC1	n	n	n	21.2	MOR ag counter=n;m5-HT2A ag conf=n
COc1cccc(C(C(=O)NCc2ccccc2)N2CCN(c3ccccc3F)CC2)c1OC (configuration not stated)	x	x	x	n

Screening results deposited in PubChem BioAssay by several laboratories.
